This is an account of results in PubChem BioAssay.

Test [1] concerns TRPC4 beta (transient receptor potential cation channel C4), mouse. The test can be described thus: activators of mouse TRPC4 channel, confirmation, cell-based, Fluo4 calcium, HEK293 TRPC4beta/mu-opioid, duplicates, 10 µM (AID 2426). The settings on record: Fluo4 calcium fluorescence, at 10 µM; stronger effect = higher value.
The subject of test [2] is transient receptor potential cation channel C4 beta (TRPC4), mouse. The test can be described thus: activators of mouse TRPC4 channel, confirmation, cell-based, second round, Fluo4, HEK293 TRPC4beta/mu-opioid, 1 µM (AID 2461;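 active = primary screen active and over 50% activation in each of two duplicate runs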). The conditions noted are these: Fluo4 calcium fluorescence, at 1 µM; stronger effect = higher value.
Test [3] relates to TRPC4 (transient receptor potential cation channel C4 beta), mouse. The test can be described thus: positive allosteric modulators of mouse TRPC4, confirmation, cell-based, second round, Fluo-4, HEK293 TRPC4beta/mu-opioid, 1 µM (AID 2554;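 active = primary screen hit whose fluorescence ratio, in both repeats, exceeds the weak agonist control mean by 3 SD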). The settings on record: DAMGO EC20, Fluo-4 calcium flux, at 1 µM; stronger effect = higher value. For orientation: Calcium flux is commonly read through the fluorescence of an indicator in the cells.

The test system of test [4] is TRPC4 beta (transient receptor potential cation channel C4), mouse. Briefly: positive allosteric modulators of mouse TRPC4, confirmation, cell-based, Fluo-4, HEK293 TRPC4beta/mu-opioid (AID 2555;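 active = primary screen hit whose calcium fluorescence ratio, in both repeats, exceeds the weak agonist control mean by 3 SD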). The conditions noted are these: DAMGO EC20, Fluo-4 calcium flux, at 10 µM; stronger effect = higher value.
Test [5] deals with Short transient receptor potential channel 4 (Mus musculus) (UniProt Q9QUQ5). The test can be described thus: inhibitors of mouse TRPC4 channel, confirmation, cell-based, Fluo4, HEK293 TRPC4beta/mu-opioid (AID 2636;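 active = calcium signal cut by more than 3 SD below the full-agonist control yet still positive, in both repeats and the earlier primary screen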). The settings on record: DAMGO, Fluo4 calcium flux, at 10 µM; stronger effect = higher value.
Sequence of Short transient receptor potential channel 4 (Mus musculus) (Q9QUQ5 whole entry, looked up): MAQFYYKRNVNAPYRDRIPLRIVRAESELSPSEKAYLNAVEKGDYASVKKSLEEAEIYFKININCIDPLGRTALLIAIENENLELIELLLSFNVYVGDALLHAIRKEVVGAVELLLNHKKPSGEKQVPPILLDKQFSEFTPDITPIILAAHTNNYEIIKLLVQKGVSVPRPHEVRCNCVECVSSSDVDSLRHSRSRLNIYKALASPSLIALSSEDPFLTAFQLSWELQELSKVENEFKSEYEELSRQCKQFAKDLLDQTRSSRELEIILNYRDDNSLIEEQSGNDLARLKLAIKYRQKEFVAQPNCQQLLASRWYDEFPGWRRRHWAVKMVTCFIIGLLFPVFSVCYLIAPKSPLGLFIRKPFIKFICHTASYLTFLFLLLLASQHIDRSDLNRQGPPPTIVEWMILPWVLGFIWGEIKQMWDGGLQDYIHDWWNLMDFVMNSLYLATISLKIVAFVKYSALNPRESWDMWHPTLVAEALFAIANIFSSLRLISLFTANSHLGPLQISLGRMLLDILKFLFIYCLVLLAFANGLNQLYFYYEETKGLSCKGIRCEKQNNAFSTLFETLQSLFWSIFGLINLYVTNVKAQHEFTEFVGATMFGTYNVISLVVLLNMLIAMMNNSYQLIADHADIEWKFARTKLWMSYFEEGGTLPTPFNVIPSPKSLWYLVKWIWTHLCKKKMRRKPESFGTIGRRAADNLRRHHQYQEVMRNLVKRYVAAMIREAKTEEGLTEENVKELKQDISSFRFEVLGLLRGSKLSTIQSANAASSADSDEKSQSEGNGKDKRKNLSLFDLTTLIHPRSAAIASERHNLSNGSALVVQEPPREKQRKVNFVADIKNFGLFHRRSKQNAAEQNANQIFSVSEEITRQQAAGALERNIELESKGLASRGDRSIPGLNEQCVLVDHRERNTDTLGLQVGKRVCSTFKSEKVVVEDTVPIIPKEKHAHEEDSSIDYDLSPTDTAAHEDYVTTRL
For test [6] the target is unchanged. Briefly: inhibitors of mouse TRPC4 channel, confirmation, cell-based, second round, Fluo4, HEK293 TRPC4beta/mu-opioid, 1 µM (AID 2637;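 active = calcium signal ratio cut to more than 3 SD under the fully stimulated control mean yet still positive, in both repeats and the primary screen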). The conditions noted are these: Fluo4 calcium flux, DAMGO, at 1 µM; stronger effect = higher value.
Test [7] shares this target. Briefly: mouse TRPC4 channel activators, dose response, cell-based, HEK293 TRPC4/mu-opioid, Fluo-4 calcium (AID 434937;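 active = primary screen activator hit with a dose response curve and TRPC4 channel activation at any tested dose; inactive = no activation, no dose response, or not a primary hit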).
The target is the same in test [8]. Briefly: TRPC4 positive allosteric modulators, dose response, cell-based, HEK293 TRPC4/mu-opioid, Fluo-4 calcium, EC20 DAMGO (AID 434941;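 active = earlier screen potentiator hit that boosts the TRPC4 ion channel at some dose, with a dose response; inactive = no potentiation, no dose response, or not a prior hit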;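 note: calcium entry triggered by an EC20 dose of DAMGO at the co-expressed mu-opioid receptor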).
Test [9] shares this target. Briefly: mouse TRPC4 channel inhibitors, dose response, cell-based, HEK293 TRPC4/mu-opioid, Fluo-4 calcium (AID 434942;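 active = primary screen inhibitor hit that blocks the TRPC4 channel at some tested dose, yielding a dose curve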).
For test [10], the target named is Short transient receptor potential channel 6 (Mus musculus) (UniProt Q61143). The test can be described thus: inhibition of mouse TRPC6 channel, confirmation, selectivity assay for TRPC4 inhibitor project, cell-based, HEK293, membrane potential dye, duplicate (AID 434948;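 active = active in primary screen and both duplicates, each dropping signal beyond three positive-control SD with fluorescence still positive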). The conditions noted are these: HEK293 TRPC6, membrane potential dye fluorescence, at 10 µM, stimulated with maximal-effect acetylcholine; stronger effect = higher value.
Sequence of Short transient receptor potential channel 6 (Mus musculus) (Q61143 whole entry, looked up): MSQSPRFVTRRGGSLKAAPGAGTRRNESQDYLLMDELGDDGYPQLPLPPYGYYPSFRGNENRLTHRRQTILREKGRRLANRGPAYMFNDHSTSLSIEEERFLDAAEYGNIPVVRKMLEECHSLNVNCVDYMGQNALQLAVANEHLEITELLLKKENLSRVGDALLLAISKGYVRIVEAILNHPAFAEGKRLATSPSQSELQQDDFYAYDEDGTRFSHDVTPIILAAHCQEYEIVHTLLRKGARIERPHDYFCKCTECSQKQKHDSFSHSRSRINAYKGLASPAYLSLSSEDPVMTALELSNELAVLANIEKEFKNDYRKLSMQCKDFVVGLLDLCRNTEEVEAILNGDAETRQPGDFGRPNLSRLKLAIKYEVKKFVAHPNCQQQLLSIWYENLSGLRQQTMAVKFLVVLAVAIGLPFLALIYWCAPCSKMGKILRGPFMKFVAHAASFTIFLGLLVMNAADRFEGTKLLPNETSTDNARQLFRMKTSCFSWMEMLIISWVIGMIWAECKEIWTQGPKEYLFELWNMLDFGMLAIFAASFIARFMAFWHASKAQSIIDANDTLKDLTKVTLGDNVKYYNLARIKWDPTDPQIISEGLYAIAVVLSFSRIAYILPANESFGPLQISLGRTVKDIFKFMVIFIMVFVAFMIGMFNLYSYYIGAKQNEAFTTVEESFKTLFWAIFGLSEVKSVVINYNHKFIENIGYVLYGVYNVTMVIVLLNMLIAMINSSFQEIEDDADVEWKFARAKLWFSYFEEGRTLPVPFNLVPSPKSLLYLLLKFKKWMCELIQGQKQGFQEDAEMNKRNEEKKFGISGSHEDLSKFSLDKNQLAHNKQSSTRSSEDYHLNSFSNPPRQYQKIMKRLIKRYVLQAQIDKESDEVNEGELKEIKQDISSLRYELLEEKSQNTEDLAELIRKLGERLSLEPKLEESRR

Test [11] has the same target. Briefly: activation of mouse TRPC6 channel, confirmation, selectivity assay for TRPC4 activator project, cell-based, HEK293, membrane potential dye, duplicate (AID 434950;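 active = membrane potential signal rise above negative control mean plus 3 SD in both duplicates, also active in the earlier TRPC4 screen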). The settings on record: HEK293 TRPC6, membrane potential fluorescence, at 10 µM; stronger effect = higher value.
The target is the same in test [12]. The test can be described thus: TRPC6 potentiation by TRPC4 potentiator hits, confirmation, selectivity assay for TRPC4 potentiator project, HEK293 cells, membrane potential dye, duplicate (AID 434952;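 active = compound raising the membrane signal above positive-control mean plus 3 SD in both repeats, and a primary screen hit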). The settings on record: HEK293 TRPC6, membrane potential dye fluorescence, at 10 µM, maximal acetylcholine added after compound; stronger effect = higher value.
Test [13] addresses Short transient receptor potential channel 4 (Mus musculus) (UniProt Q9QUQ5). Briefly: calcium flux activators in TRPC4/5HT1a cells, counter-screen for TRPC4 activator project, cell-based, second counter screen, HEK293 TRPC4/5HT1a, Fluo-4 (AID 434977;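 active = calcium signal rise above buffer-control mean plus 5 SD in both duplicates, and also a hit in the primary screen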;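 for activation: plate controls were assay buffer for no effect and maximal serotonin response for full effect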). The conditions noted are these: Fluo-4 calcium flux, at 10 µM; stronger effect = higher value.
Test [14] can be described thus: calcium flux inhibitors in TRPC4/5HT1a cells, confirmation, counter-screen for TRPC4 inhibitor project, cell-based, second counter screen, HEK293 TRPC4/5HT1a, Fluo-4 (AID 434978;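 active = primary screen active whose calcium signal fell more than 3 SD beyond the full-serotonin control mean in both duplicate plates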;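 note: serotonin given first at submaximal then at maximal dose after compound preincubation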). The conditions noted are these: Fluo-4 calcium flux, at 10 µM, serotonin added to trigger calcium flux; stronger effect = higher value.
In test [15] the test system is TRPC4 (mouse), co-expressed with 5HT1a in HEK293. The test can be described thus: calcium flux potentiators in TRPC4/5HT1a cells, confirmation, counter-screen for TRPC4 potentiator project, cell-based, second counter screen, HEK293 TRPC4/5HT1a, Fluo-4 (AID 434979;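 active = signal rise over 3 SD above mean of control wells given weak agonist, in both repeats and first screen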). The conditions noted are these: Fluo-4 calcium flux, at 10 µM, serotonin added at its EC20 dose; stronger effect = higher value.

Test [16] can be described thus: calcium flux activation in mu-opioid HEK293 cells, confirmation, counter-screen for TRPC4 activator project, cell-based, HEK293 mu-opioid receptor line (AID 449723;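 active = hit in primary screen, with calcium signal over 5 SD above buffer well mean in both duplicates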;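 note: counter screen cells carry the mu-opioid receptor alone and lack TRPC4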). The settings on record: Fluo-4 calcium fluorescence, at 10 µM; stronger effect = higher value.
The nature of test [17]: calcium flux enhancement in mu-opioid HEK293 cells, confirmation, counter-screen for TRPC4 allosteric potentiator project, cell-based, HEK293 mu-opioid receptor line (AID 449724;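 active = calcium signal rise more than 3 SD above the low-dose agonist control mean, in both duplicate plates and the primary screen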;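 note: HEK293 cells carrying mu-opioid receptor only with no TRPC4 channel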). The conditions noted are these: Fluo-4 calcium flux, at 10 µM, compound added before EC20 DAMGO stimulus; stronger effect = higher value.

SMILES strings stand for the structures. For some assays here: Results with a measured potency or affinity are listed apart. Calls of active or inactive are those of the source.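 Rule for the calls, unless noted: active = fluorescence ratio normalized to control raised more than 50% in primary screen plus both repeat runs; inactive = the rest.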

As to `CC(=O)c1nn(-c2cccc(Br)c2)cc1C(=O)c1cccc2ccccc12`, the outcome in test [1], in test [2], in [3], in [4], in test [5] and in test [6] was inactive. Also, the outcome in test [7], in [8], in test [9], in test [10], in [11] and in [12] was inactive. Moreover, the outcome in [13], in test [14], in test [15], in test [16] and in test [17] was inactive.
As for `O=C1CCSc2ccc(Cl)cc2N1Cc1ccc(Cl)cc1`, the outcome in test [1], in [2], in [3], in [4], in test [5] and in test [6] was inactive. Moreover, the result in test [7], in [8], in test [9], in [10], in test [11] and in test [12] was inactive. The outcome in [13], in test [14], in test [15], in test [16] and in [17] was inactive.
Consider `CC(C)c1cccc(OCCCCN(C)C)c1`, for which the outcome in [1], in test [2], in test [5], in test [6], in [7] and in [8] was inactive. Moreover, the result in test [9], in test [10], in [11], in [12], in [13] and in test [14] was inactive. The result in [16] and in test [17] was inactive. Besides, the potentiation was 9% (active) in test [3], 20% (active) in test [4] and 16.2% (active) in test [15].
As for `CCOc1ccccc1C(=O)NCCc1cnc[nH]1`, the result in test [1], in [2], in test [3], in [5], in test [6] and in test [7] was inactive. The result in [8], in [9], in [10], in test [11], in test [12] and in [13] was inactive. Also, the result in [14], in [16] and in test [17] was inactive. Further, the values for the potentiation in test [4] and in [15] were 10% (active) and 16.9% (active), respectively.
In the case of `O=C(CSCc1cccc(Cl)c1)N1CCN(Cc2ccc3c(c2)OCO3)CC1`, the outcome in test [1], in test [2], in test [3], in test [4], in [5] and in [6] was inactive. The result in test [7], in test [8], in [9], in test [10], in test [11] and in test [12] was inactive. For the same compound, the result in [13], in [14], in test [15], in [16] and in [17] was inactive.
For the compound `COc1ccc(/C=N/Nc2nc3ccccc3s2)cc1O`, the result in [1], in [2], in test [3], in test [4], in [5] and in test [6] was inactive. Also, the result in test [7], in test [8], in [9], in [10], in test [11] and in [12] was inactive. Further, the outcome in [13], in test [14], in test [16] and in test [17] was inactive. Further, the potentiation in test [15] is 26% (active).
As for `Cn1c2ccccc2c(=O)c2c(=O)n(-c3ccccc3)c(-c3ccc(C(C)(C)C)cc3)nc21`, the result in test [1], in [2], in [3], in test [4], in [5] and in test [6] was inactive. In addition, the result in test [7], in test [8], in test [9], in [10], in test [11] and in test [12] was inactive. Also, the outcome in [13], in test [14], in [15], in [16] and in test [17] was inactive.
Turning to `Cc1cc(C)c(C)c(S(=O)(=O)NCc2ccco2)c1C`, the result in [1], in [2], in [3], in [4], in test [5] and in test [6] was inactive. In addition, the outcome in test [7], in [8], in test [9], in test [10], in test [11] and in [12] was inactive. For the same compound, the result in test [13], in test [14], in test [16] and in [17] was inactive. In addition, the potentiation in [15] was 28.1% (active).
Take `Cc1ccc(S(=O)(=O)N2CCC(C(=O)OCC(=O)N(C)CC(=O)Nc3ccc(F)cc3)CC2)cc1C`: the result in test [1], in [2], in test [3], in [4], in test [5] and in [6] was inactive. Further, the outcome in test [7], in test [8], in [9], in [10], in test [11] and in test [12] was inactive. Further, the result in test [13], in test [14], in [15], in test [16] and in test [17] was inactive.
As to `N=C(N)SCc1cn2ccccc2n1`, the outcome in [1], in [2], in test [3], in test [4], in test [5] and in [6] was inactive. The result in test [7], in test [8], in [9], in test [10], in test [11] and in test [12] was inactive. Also, the result in test [13], in [14], in test [16] and in test [17] was inactive. In addition, the potentiation in test [15] was 8.53% (active).
Regarding `CCCN(CCC)CCCNC(=O)c1cc2c(=O)n(C)c3ccccc3c2n1C`, the outcome in test [1], in test [2], in test [4], in [5], in [6] and in test [7] was inactive. The result in test [8], in test [9], in test [10], in test [11], in test [12] and in [14] was inactive. In addition, the result in [16] and in [17] was inactive. The potentiation in test [3] is 23% (active); in test [15], 23.1% (active). Besides, in test [13], the activation is 6.09% (active).
For the compound `CC1(C)CC(=O)C(C=NCCN2CCN(C(=O)CCl)CC2)=C(O)C1`, the result in [1], in test [2], in test [3], in [4], in test [5] and in test [6] was inactive. Moreover, the outcome in test [7], in [8], in [9], in test [10], in test [11] and in test [12] was inactive. For the same compound, the outcome in test [13], in [14], in [15], in test [16] and in test [17] was inactive.
As a reminder, the inhibition is the percentage by which the read-out fell short of the control. For the compound `COC(=O)/C=C1\SC(=NC(=O)c2cccc(Cl)c2)NC1=O`, the result in [1], in test [2], in test [3], in [4], in [6] and in [7] was inactive. In addition, the result in test [8], in test [9], in test [10], in test [11], in [12] and in test [13] was inactive. The result in test [14], in test [15], in [16] and in test [17] was inactive. In addition, the inhibition in test [5] is 76% (active).
As to `CN1CCCN(Cc2cccc3ccccc23)CC1`, the result in test [1], in test [2], in [4], in [5], in test [6] and in test [7] was inactive. The outcome in test [8], in test [9], in test [10], in [11], in test [12] and in test [13] was inactive. For the same compound, the outcome in [14], in [16] and in test [17] was inactive. In addition, the potentiation in test [3] was 34% (active); in test [15], 28.3% (active).
As to `COc1cc(/C=C2\C(=O)ON=C2c2ccccc2)cc(Cl)c1O`, the result in test [1], in [2], in test [3], in [4], in test [6] and in test [7] was inactive. Moreover, the result in test [8], in [9], in test [10], in [11], in [12] and in test [13] was inactive. Also, the outcome in test [14], in [15], in test [16] and in [17] was inactive. Further, the inhibition in test [5] was 76% (active).
In the case of `COC(=O)[C@@]12CCCCN1[C@H](c1ccc(-c3ccccc3)cc1)[C@@H]1C(=O)N(C)C(=O)[C@@H]12`, the outcome in test [1], in test [2], in test [3], in test [4], in [5] and in test [6] was inactive. In addition, the outcome in test [7], in [8], in test [9], in test [10], in [11] and in [12] was inactive. The outcome in test [13], in test [14], in [16] and in [17] was inactive. In addition, in [15], the potentiation is 20.4% (active).
